Here are results for 16 compounds from PubChem BioAssay (NCATS).

Records with an inconclusive call do not appear. A number with no mark means an inactive call. Activity calls are given as the source filed them. Calls come from the whole dose curve; as a rule, active = well fitted curve in the direction sought with a large enough effect; inconclusive = small, poorly fitted or top-dose-only effect, or another doubt; inactive = no such curve, though single readings can be large; an effect the other way counts as inactive or inconclusive.

The subject of one test is HEK293. The test can be described thus: Cytotoxic Profiling of Annotated Libraries Using Quantitative High-Throughput Screening (AID 1296008). For max response: % is set by controls: 0 for no effect and ±100 for the full control effect. Note: nearly all actives have a fitted effect of over 60% in size. Note: potency is the fitted concentration of half-maximal effect. The settings on record: Five cell lines viability, CellTiter-Glo ATP luminescence, 48-72 h; max response: hits give low values. In outline:
(§1)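 Cells exposed to compounds for 48 or 72 hr at 37 degrees Celsius. Viability read as ATP-coupled luminescence with CellTiter-Glo after 10 min at room temperature.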
(In general: In ATP-based viability assays light output follows the ATP content of the culture.)

In test [1] the test system is HaCat. The description is as above. The settings on record: Five cell lines viability, CellTiter-Glo ATP luminescence, 48-72 h; max response: hits give low values. In outline:
as §1

The next test has as its system C33A. Briefly: Primary qHTS to identify gynecologic anti-cancer compounds using libraries of approved drugs and bioactive compounds (AID 1345084). For activity change, negative = cytotoxicity: % is set by controls: 0 for no effect and ±100 for the full control effect. Note: nearly all actives have a fitted effect of over 55% in size. Note: potency is the fitted concentration of half-maximal effect. Particulars: Gynecologic cancer cell panel viability, ATPlite luminescence, 48 h; series mostly up to 57.5 µM. In outline: (§2)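 Cells, 1,000 per well, plated 16 h, then exposed 48 h at 37 C to compounds. Viability by ATPlite luminescence after 15 min at room temperature.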
(In general: Quantitative high-throughput screening tests each substance at several concentrations.)

A further test concerns CASKI. The description is as above. Particulars: Gynecologic cancer cell panel viability, ATPlite luminescence, 48 h; series mostly up to 57.5 µM. In outline: as §2
In another test the test system is Es-2. The test is described as above. Particulars: Gynecologic cancer cell panel viability, ATPlite luminescence, 48 h; series mostly up to 57.5 µM. In outline:
as §2

For another test, the system named is JEG-3. The description is as above. Particulars: Gynecologic cancer cell panel viability, ATPlite luminescence, 48 h; series mostly up to 57.5 µM. In outline: as §2
The test system of the next test is OV90. The description is as above. Particulars: Gynecologic cancer cell panel viability, ATPlite luminescence, 48 h; series mostly up to 57.5 µM. In outline: as §2
Another test concerns HeLa. The description is as above. Particulars: Gynecologic cancer cell panel viability, ATPlite luminescence, 48 h; series mostly up to 57.5 µM. In outline:
as §2

The subject of the next test is PA-1. The description is as above. Particulars: Gynecologic cancer cell panel viability, ATPlite luminescence, 48 h; series mostly up to 57.5 µM. In outline:
as §2

The subject of the next test is Hek293T. Described as above. The settings on record: Gynecologic cancer cell panel viability, ATPlite luminescence, 48 h, control line for the selectivity index; series mostly up to 57.5 µM. In outline:
as §2

A further test has as its system CAOV3. The description is as above. The settings on record: Gynecologic cancer cell panel viability, ATPlite luminescence, 48 h; series mostly up to 57.5 µM. In outline:
as §2

The subject of test [2] is HACAT. The test can be described thus: qHTS assay to identify novel small-molecules to repurpose for Merkel cell carcinoma treatment (AID 1296009). Note: nearly all actives have a fitted effect of over 60% in size. Particulars: MCC and control cell lines, CellTiter-Glo viability, 72 h; at 44.8 µM (top of the series) unless noted. In outline:
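Cells were incubated with compound for 72 hr at 37 degree celsius before CellTiter-Glo addition. Luminescence was normalized with no-cell wells as full cytotoxicity and DMSO as baseline.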

Another test has as its system NIH3T3. Briefly: Cytotoxic Profiling of Annotated Libraries Using Quantitative High-Throughput Screening (AID 1296008). For max response: % is set by controls: 0 for no effect and ±100 for the full control effect. Note: nearly all actives have a fitted effect of over 60% in size. Note: potency is the fitted concentration of half-maximal effect. Particulars: Five cell lines viability, CellTiter-Glo ATP luminescence, 48-72 h; max response: hits give low values. In outline:
as §1

Turning to `CC(=O)N1CCN(CCOc2ccc(C3CCN(C4=Nn5c(nnc5C(F)(F)F)CC4)CC3)cc2)CC1`, the Potency with HEK293 is 9.2 µM (active). The max response in the test on HaCat [1] is -1.46%. Besides, the Potency result in the test on C33A, in the test with CASKI, in the test with Es-2, in the test with JEG-3 and with OV90 was “inactive” each time.

On to `CC(C)C[C@H](C(=O)O)c1cc(-c2ccc(C(F)(F)F)cc2)cc(-c2ccc(C(F)(F)F)cc2)c1`, for which, in the test on HEK293, the Potency was 10.3 µM (active). Moreover, the max response with HaCat [1] is 1.64%. The Potency result in the test with C33A, in the test on CASKI, in the test on Es-2 and with JEG-3 was “inactive” throughout.

In the case of `CC(C)(C[C@@](O)(Cc1cc2ccncc2[nH]1)C(F)(F)F)c1cc(F)ccc1O`, in the test on HEK293, the Potency is 11.6 µM (active). Besides, in the test on HaCat [1], the max response was -2.9%. Also, the Potency result with C33A, in the test with CASKI, in the test with Es-2, in the test on HeLa, in the test with JEG-3 and in the test with OV90 was “inactive” throughout. Also, the Potency result in the test on PA-1 was “inactive”.

`CN(C)CCCn1cc(C2=C(c3c[nH]c4ccccc34)C(=O)NC2=O)c2ccccc21`: the Potency in the test on HEK293 was 14.6 µM (active); in the test with Es-2, 28.2 µM (active); in the test with Hek293T, 22.4 µM (active). In addition, in the test with HaCat [1], the max response was -0.893%. For the same compound, the Potency result in the test with JEG-3 is “inactive”.

Regarding `CN(c1ccc(NC(=O)Nc2ccccc2)cc1)S(=O)(=O)c1cnn(-c2ccc(F)cc2)c1`, in the test on HEK293, the Potency was 16.4 µM (active). Further, the max response in the test on HaCat [1] is -33.8%. The Potency entry with C33A, with CAOV3, in the test on CASKI, in the test with Es-2, in the test with JEG-3 and with OV90 was “inactive” throughout. Moreover, the Potency entry in the test on PA-1 is “inactive”.

In the case of `COc1cc([C@H]2O[C@H](c3cc(OC)c4c(c3)OCO4)[C@H](C)[C@H]2C)cc(OC)c1OC`, the results for the Potency with HEK293 and with OV90 were 0.893 µM (active) and 8.91 µM (active), respectively. Also, in the test on HaCat [1], the call was inactive. For the same compound, in the test on HACAT [2], the outcome is “inactive [at 17.4 µM]”. The Potency entry in the test on CAOV3, with CASKI, in the test with HeLa and with JEG-3 was “inactive” each time.

On to `C=C(C)C(=O)OC1CC(CO)CCC/C(CO)=C/C2OC(=O)C(=C)C21` (stereo unspecified), for which the Potency with HEK293 is 7.18 µM (active). Besides, the max response in the test on HaCat [1] is 1.02%. Further, the Potency result with C33A, in the test on CAOV3, in the test with CASKI, in the test with HeLa, with JEG-3 and in the test on OV90 was “inactive” throughout.

Take `CC(C)(C)c1ccc(NC(=O)N2CCN(c3ncccc3Cl)CC2)cc1`: in the test on HEK293, the Potency was 11.6 µM (active). Also, the max response in the test on HaCat [1] is 4.52%. The Potency result in the test with CAOV3, in the test with CASKI, in the test on Es-2, with HeLa and in the test with JEG-3 was “inactive” throughout.

For the compound `COc1cccc(OCCCN)c1-c1cc(Nc2cnc(C#N)cn2)n[nH]1`, the Potency with HEK293 is 0.0103 µM (active); in the test on NIH3T3, 0.0411 µM (active); in the test with CAOV3, 14.1 µM (active). Also, the Potency entry with CASKI is “inactive”.

As for `CN(C)CC1CCn2c(c(C3=C(c4cn(C)c5ccccc45)C(=O)NC3=O)c3ccccc32)C1` (stereo unspecified), the Potency in the test with HEK293 is 8.2 µM (active); in the test with HaCat [1], 20.6 µM (active); in the test on CAOV3, 22.4 µM (active); in the test on OV90 it was 12.6 µM (active). The Potency entry in the test with Hek293T and in the test with JEG-3 was “inactive” in each case.

As for `CCCC(CCC)C(=O)Nc1ccn([C@@H]2O[C@H](CO)[C@@H](O)C2(F)F)c(=O)n1`, the Potency in the test with HEK293 is 6.51 µM (active); with NIH3T3, 4.11 µM (active). Moreover, the Potency result in the test with C33A, in the test with HeLa, in the test on Hek293T and in the test on JEG-3 was “inactive” each time.

In the case of `CN(C)C(=O)NC1(c2ccccc2)CCN(CCC[C@]2(c3ccc(Cl)c(Cl)c3)CCCN(C(=O)c3ccccc3)C2)CC1`, the figures for the Potency in the test on HEK293 and in the test on NIH3T3 were 16.4 µM (active) and 20.6 µM (active), respectively. In addition, the Potency entry in the test on C33A, in the test on HeLa and with JEG-3 was “inactive” throughout.

With `Cn1cc(-c2cnn3c(N)c(Br)c(C4CCCNC4)nc23)cn1` (stereo unspecified), the Potency with HEK293 was 1.03 µM (active); in the test on NIH3T3 it was 6.51 µM (active); with PA-1 it was 14.1 µM (active). The Potency result with CAOV3, in the test with CASKI, with JEG-3 and in the test with OV90 was “inactive” each time.

As to `N#CSc1cc(SC#N)c(N)nc1N`, in the test with HEK293, the Potency was 3.1 µM (active). Besides, the max response in the test with HaCat [1] was -25%. Besides, the activity change, negative = cytotoxicity in the test on CAOV3 is -3.29% [at 11.6 µM]; with CASKI, 10.8% [at 11.6 µM]; with HeLa, -2.58% [at 11.6 µM]; in the test with JEG-3, 10.3% [at 11.6 µM]; in the test on OV90, 2.64% [at 11.6 µM].

In the case of `Oc1cccc(C2NC(=S)Nc3cccc(F)c32)c1` (stereo unspecified), the Potency was 5.8 µM (active) with HEK293, 6.51 µM (active) in the test with HaCat [1] and 22.4 µM (active) in the test on JEG-3. For the same compound, the Potency entry in the test with OV90 was “inactive”.

As for `O=C(Nc1cccc([N+](=O)[O-])c1)c1cccc(S(=O)(=O)N2CCCCCC2)c1`, the Potency in the test on HEK293 was 6.51 µM (active). In addition, in the test with HaCat [1], the max response was -27.5%. The Potency entry in the test with CAOV3, with CASKI, in the test with Es-2, with HeLa, in the test on JEG-3 and in the test on PA-1 was “inactive” throughout.
